Assay results taken from PubChem BioAssay (NCATS).
Records with an inconclusive call do not appear. The source made the active and inactive calls. Calls come from the whole dose curve; as a rule, active = well fitted inhibition curve with a large enough effect in the polarisation, with a control signal flat (not every such curve was filed as active); inconclusive = small, poorly fitted or top-dose-only effect, or effect the other way; inactive = flat fitted curve, though single readings scatter; the % refers to the polarisation.

The compounds below were run against Peptidyl-prolyl cis-trans isomerase NIMA-interacting 1 (Homo sapiens) (UniProt Q13526) (assay: qHTS Validation Assay to Find Inhibitors of Pin1 (AID 504536)). Details: Pin1 fluorescence polarization peptide binding assay; series mostly up to 57.5 µM.
Excerpt: NIH Molecular Libraries Probe Production Network [MLPCN]
NIH Chemical Genomics Center [NCGC]
The unique chemical properties of Pro allow for the adoption of two completely distinct amide bond conformations (cis and trans). Peptidyl-prolyl cis/trans isomerases (PPIases) are evolutionary conserved enzymes that catalyze cis/trans isomerization of peptidyl-prolyl peptide bonds. Distinct from all other PPIases such as cyclophilins and FK506-binding proteins (FKBPs), Pin1 binds a subset of phos.Ser/Thr-Pro-containing proteins using its protein-targeting WW domain and isomerizes only specific phos.Ser/Thr-Pro bonds, which cannot be effectively catalyzed by other known PPIases.
Pin1-catalyzed conformational regulation can control a spectrum of activities of many key regulators in diverse cellular processes such as cell growth, genotoxic and other stress responses, immune response, germ cell development, neuronal differentiation and survival. Pin1 has emerged as a novel molecular timer that modulates its multiple targets at various steps of a given cellular process to synergistically control the amplitude and duration of a cellular response or process. Importantly, Pin1 is tightly regulated by multiple levels and its deregulation has an important role in a growing number of pathological conditions, including cancer, Alzheimer's disease, aging, asthma and microbial infection, providing a potentially new therapeutic option.
The goal of this screen is to find small-molecule inhibitors of Pin1 using a fluorescence polarization competition assay. A HiFluor-488-labeled peptide binds to the active site of Pin1 and can be displaced by compounds. Compounds were screened as a concentration-titration series that ranged from 57 uM to 0.7 nM.
NCGC Assay Protocol Summary:
Pin1 (0.6 uM) was dispensed into black, solid 1536-well plates at 2 uL/well in 10 mM HEPES (pH 7.5), 10 mM NaCl, 0.01% Tween20, 1 mM DTT, and 1% glycerol. Then, 23 nL of compounds or DMSO were delivered to each well using a pin tool. Two uL of Pin1-1b-HiFluor488 peptide (10 mM HEPES (pH 7.5), 10 mM NaCl, 0.01% Tween20, 1 mM DTT, and 1% glycerol, 0.02 uM Pin1-1b-HiFluor488) was then dispensed, and plates were incubated at room temperature for 10 min. The plates were measured on a ViewLux plate reader for fluorescence polarization signal using a 480/20 nM nm excitation filter and 540/25 nM nm S and P emission filters with a 20 second exposure. The %Activity was determined from the corrected fluorescence polarization values. Unlabeled Pin1-1c peptide was used as a control (3.5 mM two-fold serial; 20 uM final concentration) along with a 1x (0.3 uM) and 0x (no-enzyme) Pin1 enzyme control to normalize %Activity of identified inhibitors; 0x enzyme values corresponded to 100%Activity (full inhibition), while 1x Pin1 enzyme values were used to normalize 0%Activity (no inhibition).
Concentration-response curves were fitted to the signals arising from the resulting fluorescence polarization. The concentration-effect curves were then classified based on curve quality (r2), response magnitude and degree of measured activity, and compounds were subsequently categorized based on their curve class.
Keywords: Peptidyl prolyl isomerase, Pin1, fluorescence polarization, MLSMR, MLPCN, NIH Roadmap, qHTS, NCGC

Peptidyl-prolyl cis-trans isomerase NIMA-interacting 1 (Homo sapiens), sequence (Q13526 whole entry, looked up): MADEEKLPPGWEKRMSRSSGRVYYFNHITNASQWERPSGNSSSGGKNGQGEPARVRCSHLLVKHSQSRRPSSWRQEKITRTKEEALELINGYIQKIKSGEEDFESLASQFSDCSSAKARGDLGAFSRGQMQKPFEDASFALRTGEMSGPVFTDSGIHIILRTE

Row | SMILES | outcome
1 | O=C1CCCN1CC#CCN1CCCC1 | inactive
2 | C[C@]12N[C@H](Cc3ccccc31)c1ccccc12 | inactive
3 | c1ccc(C2(c3ccccc3)CC2C2=NCCN2)cc1 (stereo not given) | inactive
4 | CC[C@@]1(O)C(=O)OCc2c1cc1n(c2=O)Cc2cc3ccccc3nc2-1 | inactive
5 | NC(N)=NOCCC(N)C(=O)O (stereo not given) | inactive
6 | c1ccc(CCCN2CCN(CCOC(c3ccccc3)c3ccccc3)CC2)cc1 | inactive
7 | C[C@@H](N)Cc1cnc[nH]1 | inactive
8 | C=CCN1CC[C@]23CCCCC2[C@H]1Cc1ccc(O)cc13 (stereo not given in full) | inactive
9 | NC(=NCCC[C@H](N)C(=O)O)N[N+](=O)[O-] | inactive
10 | O=C(N[C@H]1CN2CCC1CC2)c1ccc(Cl)cc1 | inactive
11 | O=C(O)CC[N+](=O)[O-] | inactive
12 | CC[C@@H](C(N)=O)N1CCCC1=O | inactive
13 | CC(C)Oc1cccnc1N(C)C1CCN(Cc2ccccc2)CC1 | inactive
14 | COc1cc(C(O)CN)ccc1O (stereo not given) | inactive
15 | NCCc1c[nH]c2ccccc12 | inactive
16 | CC1=NN=C(c2ccc(N)cc2)c2cc3c(cc2C1)OCO3 | inactive
17 | CC(Cc1ccc(O)cc1)NCC(O)c1cc(O)cc(O)c1 (stereo not given) | inactive
18 | Cn1cnc(CCN)c1 | inactive
19 | O=C(Cc1ccc(Cl)c(Cl)c1)N1CCCCC1CN1CCCC1 (stereo not given) | inactive
20 | NC1CC1c1ccccc1 (stereo not given) | inactive

Row | SMILES | outcome
21 | NC(CP(=O)(O)O)C(=O)O (stereo not given) | inactive
22 | CNCCc1c[nH]c2ccc(O)cc12 | inactive
23 | O=C(O)Cc1cnc[nH]1 | inactive
24 | Oc1ccc2c3c1O[C@H]1c4[nH]c5c(c4C[C@@]4(O)[C@@H](C2)N(CC2CC2)CC[C@]314)C[C@@]1(O)[C@H]2Cc3ccc(O)c4c3[C@@]1(CCN2CC1CC1)[C@H]5O4 | inactive
25 | Clc1cnc(Oc2ccc(Oc3ncc(Cl)cc3Cl)cc2)c(Cl)c1 | inactive
26 | NC(CCP(=O)(O)O)C(=O)O (stereo not given) | inactive
27 | COC(=O)[C@@H](N)CCCN=C(N)N[N+](=O)[O-] | inactive
28 | Cc1nccc2c1[nH]c1ccccc12 | inactive
29 | CCCN(CCC)[C@@H]1CCc2ccc(O)cc2C1 | inactive
30 | NC(=O)CN1CC(O)CC1=O (stereo not given) | inactive
31 | O=C(O)[C@@H]1CCN1 | inactive
32 | CCCN(CCC)C1CCc2ccc(O)cc2C1 (stereo not given) | inactive
33 | CNCCc1ccc(O)c(O)c1 | inactive
34 | CC(C)NC(C)Cc1ccc(I)cc1 (stereo not given) | inactive
35 | c1ccc2sc(C3(N4CCCCC4)CCCCC3)cc2c1 | inactive
36 | CC(=O)NCCc1c[nH]c2ccccc12 | inactive
37 | CS(=N)(=O)CC[C@H](N)C(=O)O (stereo not given in full) | inactive
38 | C[N+]1(C)C2CCC1CC(OC(=O)C(CO)c1ccccc1)C2 (stereo not given) | inactive
39 | NCc1cc(=O)[nH]o1 | inactive
40 | C[C@@H]1O[C@H](C[N+](C)(C)C)C[C@H]1O | inactive
